Screening results from PubChem.
HSV augment = increases HSV replication in cells. HSV replication augmentation in cells, fold increase. maximum fold increase. 220,000 tested, 0.005% active. AID 1956; in the data active = maximum fold increase above about 1.5; inconclusive = no clear call, values can overlap the other calls; tested in PC3 cells
Calpain2 inh = blocks pig calpain II enzyme activity. purified calpain II, fluorogenic peptide substrate, 30 min. inhibition, % at 16 µM. 220,000 tested, 0.37% active;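 active = inhibition above about 50%, limit read from the data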
Efa HMGR inh = inhibitors of class II HMG-CoA reductase from Enterococcus faecalis. 190,000 tested, 0.41% active. purified E. faecalis HMGR, NADPH absorbance 340 nm kinetic. inhibition, % at 10 µM;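 active = inhibition above a set limit, the median over all tested compounds plus 3 SD, cut at about 9.5% in these data; inconclusive = no clear call, values can overlap the other calls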;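 note: enzyme runs in reverse so mevalonate oxidation gives rising NADPH absorbance; 0% = complete reaction with DMSO and 100% = background rate lacking mevalonate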
Arbovirus inh = antivirals against arbovirus infection; arbovirus infection cell-based antiviral screen; inhibition, % at 10 µM; 200,000 tested, 0.37% active; AID 1251; in the data active = inhibition above about 30%
ROMK primary = human ROMK K+ channel modulation, primary screen. P48048. Tet-inducible ROMK, thallium flux fluorescence; actives lie on both sides. B-score at 10 µM. 130,000 tested, 2% active;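 active = signal ratio slope over the read window, or its plate-corrected B-score, at least 3 SD from the plate mean, either direction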;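 note: B-score of the F/F0 ratio slope over 7 to 12 s after thallium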
Target sequence (P48048 whole entry, looked up): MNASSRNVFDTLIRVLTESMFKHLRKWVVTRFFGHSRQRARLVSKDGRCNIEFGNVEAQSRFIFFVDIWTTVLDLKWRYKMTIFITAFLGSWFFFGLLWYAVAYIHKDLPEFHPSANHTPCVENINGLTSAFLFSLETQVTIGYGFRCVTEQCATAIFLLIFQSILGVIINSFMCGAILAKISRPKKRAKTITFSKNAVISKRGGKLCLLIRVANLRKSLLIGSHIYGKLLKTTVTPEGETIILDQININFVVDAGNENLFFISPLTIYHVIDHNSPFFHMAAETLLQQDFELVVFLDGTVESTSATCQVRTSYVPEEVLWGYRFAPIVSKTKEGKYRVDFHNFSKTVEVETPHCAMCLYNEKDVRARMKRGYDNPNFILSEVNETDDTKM
ROMK hit retest = human ROMK channel modulation, retest confirmation | shares compounds with ROMK primary | 3,000 tested, 54% active | normalized thallium flux (F/F0 slope) at 10 µM | ROMK thallium flux, fluorescence ratio; hits give low values;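 active = Flux at 10 µM at least 3 SD below or above vehicle control mean in one or both replicates; inconclusive = no clear call, values can overlap the other calls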
Active calls of the source: *; i = inactive; ? = inconclusive; nt = not tested or not shown. Sampled rows, rich in hits. Any-hit rate of the full collection: about 2.1%.

SMILES	HSV augment	Calpain2 inh	Efa HMGR inh	Arbovirus inh	ROMK primary	ROMK hit retest
Nc1nc(SCc2ccc(Cl)cc2Cl)nc2nc3c(cc12)CCCC3	i	-33	-3	-24	-0.0066	nt
CC(=O)/C=C1/C(=O)Nc2ccccc21	i	-2	-8	-6	-3.8*	0.034*
CC1CCN(C(=O)C2CCN(C(=O)c3cc4sccc4n3Cc3ccc(F)cc3)CC2)CC1	i	-10	-4	-2	-2.9	nt
Cc1cnc2ncc3sccc3c2c1	i	6	1	0	-3.6*	0.059*
O=S(=O)(c1ccccc1Br)N1CCC(O)(c2cccnc2)CC1	i	24	0	-7	-1.3	nt
CN(C)C(=O)c1sccc1Oc1ccc(F)cc1[N+](=O)[O-]	i	9	-3	-1	-0.44	0.08
CCOC(=O)c1ccc2[nH]c3c(c2c1)CCCCC3=O	i	17	-3	0	nt	0.076
COc1cc([N+](=O)[O-])ccc1NC(=O)CSc1nc2ccccc2n1-c1ccccc1	i	-30	1	-12	-0.22	nt
Cc1nc2cc(C(=O)OCC(=O)NC3CCS(=O)(=O)C3)ccc2n1-c1ccccc1 (configuration not stated)	i	0	-1	4	-0.057	nt
COc1cc(O)cc2c1[C@@H]1Oc3c(ccc(O)c3CC=C(C)C)[C@@H]1CO2	i	nt	nt	nt	nt	nt
O=C(Nc1cccc(Cl)c1)Nc1ccnc(-c2cccnc2)n1	i	-17	1	34*	2.4*	0.08
N#C/C(=C\c1ccc(C#N)cc1)C(=O)N1CCCC1	i	4	-9	9	-5.1*	0.04*
COc1ccc(/C=C2/C(=O)OCc3cc(OC)c(OC)cc32)cc1	i	-13	-1	-24	2.6*	0.088
Cc1cccc(CSc2nc3ccncc3n2CC(=O)Nc2cc(C)cc(C)c2)c1	i	-12	12*	-4	-0.11	nt
O=c1[nH]c(SCc2ccc(F)cc2Cl)nc2ccccc12	i	-2	-4	3	0.19	nt
Cc1ccc(C(=O)OCC(=O)Nc2cccc(S(=O)(=O)NC3=NCCCCC3)c2)c(C)c1	i	20	0	3	-2	nt
CCCCCN(C(=O)CN1CCC(Cc2ccccc2)CC1)c1c(N)n(CCCC)c(=O)[nH]c1=O	i	9	2	-3	-3.2*	0.061*
O=C1CC(c2ccc(Cl)c(Cl)c2)CC(O)=C1C=NCCN1CCNCC1 (configuration not stated)	i	-34	1	4	nt	0.057*
O=C(O)CC1=C(Nc2ccccc2)C(=O)N(c2ccccc2)C1c1ccc(Br)cc1 (configuration not stated)	i	-27	-4	-5	0.93	nt
CCOC(=O)Nc1ccc(S(=O)(=O)Nc2nc(C)cc(C)n2)cc1	i	-1	-1	0	2.4*	0.08
O=C(CSc1nnc2ccccn12)Nc1ccc2c(c1)OCCO2	i	4	-5	1	0.16	nt
CC1CCCN(c2nc3ccsc3c(=O)s2)C1 (configuration not stated)	i	-7	-2	12	nt	nt
O=C(CSc1nnc(-c2ccc(S(=O)(=O)N3CCCC3)cc2)n1CC1CCCO1)NC1CC1 (configuration not stated)	i	-3	-5	6	nt	0.091
CC(C)Cn1c(=O)c2ccccc2n2c(SCC(=O)N3c4ccccc4CC3C)nnc12 (configuration not stated)	i	-11	0	6	-0.37	nt
CC1(C)Cc2c(sc3nc(SCC(=O)NCc4ccco4)n(-c4ccccc4)c(=O)c23)CS1	i	-51	-5	2	1	0.055*
SMILES	HSV augment	Calpain2 inh	Efa HMGR inh	Arbovirus inh	ROMK primary	ROMK hit retest
O=C(Nc1ccc2ccccc2c1)N1CCN(c2ncccc2C(F)(F)F)CC1	i	-13	0	-7	-3.9*	0.062*
COc1ccc(N2C(=O)CSC23C(=O)Nc2ccccc23)cc1OC (configuration not stated)	i	-2	-1	-1	nt	0.082
CCO[C@@H]1OC(C(=O)N2CCN(Cc3ccccc3)CC2)=C[C@H](c2coc3ccccc3c2=O)[C@H]1CCCO	i	8	-1	-13	nt	nt
COc1ccccc1N1CCN(C(=O)CCCn2nc(C)c([N+](=O)[O-])c2C)CC1	i	20	-7	0	nt	nt
C=C1C(=O)O[C@@H]2[C@H]1[C@@H](OC(=O)/C(C)=C/C)C/C(C)=C\C(=O)/C=C(\C)[C@@H]2O	i	-28	nt	nt	nt	nt
CCOC(=O)c1[nH]c2ccc(OC)cc2c1NC(=O)OC	i	-250	0	-3	nt	?
CC1=CC(C)(C)N(S(=O)(=O)c2ccc(C)cc2)c2ccccc21	i	16	1	4	3.2*	0.086
O=C1c2ccccc2N2C(=O)c3ccccc3C2N1Cc1ccccc1 (configuration not stated)	i	12	nt	nt	-0.47	nt
COc1ccc(NC(=O)COC(=O)C23CC4CC(CC(Cl)(C4)C2)C3)c(OC)c1	i	21	-2	11	-0.093	nt
COCCNC(=O)/C(C#N)=C/c1ccc(OCc2ccccc2)cc1	i	15	-5	2	nt	nt
